Among the data in ChEMBL document CHEMBL4513216, “Probing the Open Global Health Chemical Diversity Library for Multistage-Active Starting Points for Next-Generation Antimalarials” (ACS Infect Dis, 2020) are INHIBITION values, retold here.

SMILES strings stand for the structures. The whole screen tested about 69,000 compounds, of which about 8,600 (12%) showed an effect of 50% or more. Many of the other results were omitted from the sample, so strong results are more common in it than they were.

In the test the test system is Plasmodium berghei. Nature of the test: Screen against P. berghei liver stage (PbLuc), transformed with Luciferase, at 10uM. In kind it is functional, HepG2. The following applies: tested at 10 uM.
For `O=C(CCc1ccsc1)NCC1CCN(Cc2cccs2)CC1`, the INHIBITION amounted to 14.6%.

As to `Cn1cnnc1C1CCN(c2cncc(-n3cccn3)n2)CC1`, the INHIBITION was -8.19%.

As for `O=C(NCCCNC(=O)c1cccc(O)c1)Nc1ccc(Cl)cc1`, the INHIBITION is 45.5%.

Turning to `O=C(N1CCCC1)N1CCc2ncnc(C3CCOC3)c2CC1` (stereo not drawn), the INHIBITION was 31.8%.

Consider `COc1cc(N2CC[C@H]3O[C@@H](C(=O)NC4CCCC4)CC[C@H]32)ncn1`, for which the INHIBITION is reported as -5.31%.

For the molecule `CC(=O)OCc1ccc(CN2CCCCCC2c2cc(C)no2)o1` (stereo not drawn), the INHIBITION is 18.3%.

On to `CCOCCCNc1nc(O)cc(C2CC(=O)N(C)C2)n1` (stereo not drawn), for which the INHIBITION turned out to be 56.9%.

On to `Cc1csc2c(=O)n3c(nc12)CCN(C(=O)c1ccccn1)CC3`, for which the INHIBITION came out at 35.2%.

In the case of `CN1CCCCC1C(=O)N1CCN(c2ccccc2C#N)CC1` (stereo not drawn), the INHIBITION came out at 39.6%.

For the molecule `O=C(c1cccnc1)N1CCCC2(CCN(c3ccsc3)C2=O)C1` (stereo not drawn), the INHIBITION is -33.7%.

`COc1cc(C)nc(N2CCN(C(=O)c3cc(C)no3)CC2)n1`: the INHIBITION is 19.2%.

As to `CC(C)OCCCN(Cc1ccncc1)Cc1cc(F)cc(F)c1`, the INHIBITION came out at -26.2%.

Regarding `OCc1n[nH]c(-c2ccc(F)cc2)n1`, the INHIBITION is listed as -17%.

With `CCCc1nnc(NCCc2noc(C3CC3)n2)o1`, the INHIBITION is listed as 16.5%.

In the case of `Cc1cc(Oc2ccc(NC(=O)C3CC3)cc2)cc(C2CCNCC2)n1`, the INHIBITION turned out to be 10.535%.

With `O=C(NCCc1noc(-c2ccccn2)n1)NCC1CCCC1`, the INHIBITION amounted to -18.3%.

For the molecule `Cc1nc(CN2CCCC(NCCCc3ccccc3)C2)no1` (stereo not drawn), the INHIBITION turned out to be -7.31%.

As to `OC1(CN2CCC(Oc3cccnc3)CC2)CNCCOC1` (stereo not drawn), the INHIBITION was determined as -16.8%.

Turning to `COc1ccc(CC(C)(O)CNC(=O)Cc2cccs2)cc1` (stereo not drawn), the INHIBITION was 40.7%.

With `COc1ccc(-c2n[nH]cc2CN(C)Cc2ccoc2)c(F)c1`, the INHIBITION was determined as -25.8%.

As to `Cc1ccc(OCc2occc2C(=O)N2CC[C@H](CO)[C@@H](O)C2)cc1`, the INHIBITION is given as 26.6%.

Regarding `Cc1[nH]ncc1CCCNC(=O)Nc1ccccc1`, the INHIBITION is 24.6%.

For `Fc1cc(F)cc(CN2CCC(c3cc4ncccc4cn3)CC2)c1`, the INHIBITION is reported as 32.3%.

Regarding `CCOC1CCN(C(=O)NCCc2ccn(-c3ccccc3)n2)CC1`, the INHIBITION is listed as -10.1%.

Turning to `CC(O)CN1CCN(C(=O)c2ccc3c(c2)COC3)CC1` (stereo not drawn), the INHIBITION was 60.5%.

As for `O=C(NCC1CCCCC1)NC1CCCc2c1cnn2CCO` (stereo not drawn), the INHIBITION came out at 55.1%.

With `CCOCC1CN(Cc2ccoc2)Cc2nn(CC3CC3)cc21` (stereo not drawn), the INHIBITION is recorded as -19.4%.

Take `CCOCC1CN(CC2CCC2)Cc2nnn(CC3CC3)c21` (stereo not drawn): the INHIBITION was 44.4%.

As to `Cn1ncc2c(NCC(=O)N3CCNCC3)nc(C(C)(C)C)nc21`, the INHIBITION is recorded as 16.8%.

Turning to `Cc1ccc(NC2CCN(C(=O)CCOCC(F)(F)F)CC2)nn1`, the INHIBITION worked out at 33.3%.

`O=C(Nc1ccccc1)c1ccc2c(c1)C1(CCCCC1)CN2`: the INHIBITION was 90.1%.

As for `Cn1cc(CN2CCOCC3(CCN(C4CCOCC4)C3)C2)cn1` (stereo not drawn), the INHIBITION is reported as 11.6%.

Consider `CCc1nnc2n1CCN(C(=O)CN(CC)CC)C2`, for which the INHIBITION is 49.8%.

Regarding `CC1c2ncc(CNC(=O)C3CC3)n2CCN1Cc1cnn(C)c1` (stereo not drawn), the INHIBITION is recorded as -8.94%.

For the molecule `CC(C)N(Cc1cccnc1)C(=O)CSc1ccc(C#N)cc1`, the INHIBITION is given as 2.82%.

Consider `CCN(CC)CCn1cc(NC2CCN(C(C)(C)C)CC2)cn1`, for which the INHIBITION came out at -13.1%.

Take `Cc1nc2c(cc1C(=O)O)CCN(CC1CC1)CC2`: the INHIBITION is 74.9%.

For `Cn1ccc(N2CCCC(NC(=O)c3ccc(Cl)o3)C2=O)n1` (stereo not drawn), the INHIBITION was -34.8%.

`COCCN1C[C@H]2[C@@H](C1)N(C(=O)CCc1ccccc1)CC[C@H]2OC`: the INHIBITION was -14.1%.

Take `CNC(=O)c1cn[nH]c1C1CCCN1c1nc(C)cc(C)n1` (stereo not drawn): the INHIBITION came to 34.1%.

Turning to `Nc1nc(N2CCCCC2)ncc1C(=O)NCc1ccc(F)c(Cl)c1`, the INHIBITION amounted to 26.4%.

In the case of `COc1cc(C)c(S(=O)(=O)CC(=O)N(C)C2CC2)cc1OC`, the INHIBITION is listed as 50.4%.

In the case of `CCCn1ncc(CN2C[C@@H]3CCCN3C[C@H]2Cc2ccccc2)c1C`, the INHIBITION is 57.5%.

As for `Cc1cc(C)n(CC2CN(Cc3ccc4c(c3)OCCO4)CCO2)n1` (stereo not drawn), the INHIBITION is given as 14.3%.

As to `COc1ccc(C(=O)C2CCCN(c3cnccn3)C2)c(C)c1` (stereo not drawn), the INHIBITION is listed as 25.5%.

Turning to `CC(C)Cn1ncc(C(=O)O)c1C1CC1`, the INHIBITION was 14.3%.

Regarding `Cc1cccc(CN2CCCC2(C(N)=O)c2cnccn2)n1` (stereo not drawn), the INHIBITION is given as 42.4%.

On to `N#Cc1ccc(NCCCN2C(=O)COc3ccccc32)nc1`, for which the INHIBITION came out at 15.3%.

As to `Cc1cc(F)ccc1NS(=O)(=O)c1cc2c(c(C(=O)O)c1)OCCO2`, the INHIBITION was 25.1%.

With `O=C(O)CCCC(=O)NCC1(O)CCN(c2ccnc3cccnc23)C1` (stereo not drawn), the INHIBITION is on record as 17.25%.

As to `COCCN1CCC(NC(=O)C/C=C/c2ccc(C(C)C)cc2)CC1`, the INHIBITION was 61.1%.

Turning to `CCCOCC(=O)NS(=O)(=O)c1ccc2c(c1)OCCCO2`, the INHIBITION is 51.6%.

Turning to `CCC[C@H]1CN(CCS(C)(=O)=O)C[C@@H]1NC(=O)c1ccn(C)n1`, the INHIBITION amounted to 61.2%.

On to `CC(CNC(=O)c1ccc(F)cc1I)N1CCCC1` (stereo not drawn), for which the INHIBITION is recorded as 55.8%.

As for `CC(C)(C)c1nc(CN2CCCC(c3noc(C4CC4)n3)C2)no1` (stereo not drawn), the INHIBITION was -41.1%.

As to `CC(=O)N1CCn2cc(CNC(=O)c3cccn3C)nc2C1`, the INHIBITION is recorded as 38.1%.

As to `O=S(=O)(c1cc(F)ccc1N1CC(n2cccn2)C1)C(F)(F)F`, the INHIBITION is reported as 26.8%.

As for `CC(C)N1CCc2c(c(COc3cccnc3)nn2CC2CC2)C1`, the INHIBITION is listed as 12.7%.

With `CCN1CCN(C(=O)COCc2nc(-c3ccncc3)no2)CC1`, the INHIBITION came to -2.92%.

With `COCc1nn(C(C)C)c2c1CCN(Cc1ccccn1)C2`, the INHIBITION was found to be -18.4%.

For `Cc1nnc(N2C[C@H]3OCC[C@H]3[C@H](C(=O)NCC3CC3)C2)s1`, the INHIBITION is recorded as 66.9%.

Take `Cc1cnn(Cc2cc(F)ccc2F)c1NC(=O)NC1CC1`: the INHIBITION is 35.6%.

Turning to `CN(C)C(=O)N1CCN(c2ccc(Cl)nn2)C(=O)C1`, the INHIBITION stood at 16.8%.

Consider `CCOC1COC2(CCN(S(=O)(=O)c3cccc(C)c3)CC2)C1` (stereo not drawn), for which the INHIBITION is on record as 27.6%.

Take `CC(NCc1ccc(Cl)o1)c1nnc2n1CCCC2` (stereo not drawn): the INHIBITION is reported as 15.1%.

With `Cc1cnn(CC2CCCN2C(=O)c2sccc2-n2cnnn2)c1` (stereo not drawn), the INHIBITION was -29.1%.

For `O=C(NC[C@]12COC[C@H]1CN(Cc1nccs1)C2)N1CCCC1`, the INHIBITION is recorded as -20.5%.

`O=C(O)[C@]12CCCN(Cc3ccsc3)C[C@H]1CN(c1ncccn1)C2`: the INHIBITION is recorded as -10.3%.
